# An excerpt weighted towards active compounds, which were near 2.9% of everything screened.
# GDH-TPI counter-1 = GDH-TPI coupling enzyme inhibitors, primary screen, artefact control for M. tuberculosis FBA inhibitor project, biochemical, absorbance, full deck | AID 588335, 2011 | inhibition, % at 4.8 µM | GDH-TPI coupled enzyme counterscreen, NADH absorbance | 360,000 compounds, 1.2% hits; in the data active = inhibition above about 30%;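 note: 0% = DMSO wells and 100% = wells lacking the enzyme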
# FadD28 FP inh = inhibitors of FadD28 bisubstrate probe binding, primary screen, biochemical, fluorescence polarization, single point; AID 588549, 2011; 360,000 compounds, 0.22% hits; inhibition, % at 12.5 µM; Mycobacterium tuberculosis FadD28 fatty-acid-AMP ligase; in the data active = inhibition above about 8.5%, passing the limit was not always enough
# Mtb BioA inh = M. tuberculosis BioA enzyme inhibitors, primary screen, biochemical, plate reader, single point, HTS; 7,8-diaminopelargonic acid synthase BioA (Mycobacterium tuberculosis); purified M. tuberculosis BioA enzyme; inhibition, % at 9.99 µM; 360,000 compounds, 0.096% hits; AID 602481, 2012; in the data active = inhibition above about 40%
# Mtb hypoxia rep = PubChem AID 1159583; M. tuberculosis hypoxia-regulated fluorescent reporter, fluorescence; fluorescence inhibition, % (concentration not given with the values); 300,000 compounds, 0.1% hits; in the data active = fluorescence inhibition mostly above about 23%, no sharp cut-off; inactive = mostly below about 17%
# FBA Mtb inh = Mtb FBA enzyme inhibitors, primary screen, biochemical, fluorescence, strain H37Rv. 360,000 compounds, 2.3% hits. purified M. tuberculosis FBA, fluorescence read-out. Fructose-bisphosphate aldolase (Mycobacterium tuberculosis (strain ATCC 25618 / H37Rv)), …. AID 588726, 2011. inhibition, % at 1 µM;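 note: 0% = vehicle and 100% = reference inhibitor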
# Target sequence (P9WQA3 whole entry, looked up): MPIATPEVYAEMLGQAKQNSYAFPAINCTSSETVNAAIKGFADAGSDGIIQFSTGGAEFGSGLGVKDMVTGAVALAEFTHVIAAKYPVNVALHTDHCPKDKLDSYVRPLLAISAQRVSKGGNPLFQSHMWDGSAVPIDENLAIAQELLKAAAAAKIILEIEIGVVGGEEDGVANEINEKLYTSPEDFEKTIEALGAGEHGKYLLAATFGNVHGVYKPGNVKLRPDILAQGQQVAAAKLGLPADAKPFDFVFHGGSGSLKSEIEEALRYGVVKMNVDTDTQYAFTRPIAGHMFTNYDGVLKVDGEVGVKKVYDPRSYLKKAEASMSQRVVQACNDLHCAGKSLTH
# Mtb FBA inh conf = M. tuberculosis aldolase blockers, biochemical, fluorescence, strain H37Rv, confirmation | shares compounds with FBA Mtb inh | purified M. tuberculosis FBA, fluorescence read-out | inhibition, % at 1 µM | 5,600 compounds, 78% hits;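 note: 0% = vehicle wells and 100% = reference inhibitor wells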
# GDH-TPI counter-2 = GDH-TPI coupling enzyme inhibitors, artefact control for M. tuberculosis FBA inhibitor project, biochemical, fluorescence, high throughput; inhibition, % at 1 µM; GDH-TPI coupled enzyme counterscreen; 5,600 compounds, 81% hits; shares compounds with FBA Mtb inh; in the data active = inhibition above about 10%
# Numbers without * were called inactive; nt = no result shown; + = active, no number. Cut-off read from the data, not from the text of the source, unless noted: active = inhibition above about 27%; inactive = the rest.
SMILES,GDH-TPI counter-1,FadD28 FP inh,Mtb BioA inh,Mtb hypoxia rep,FBA Mtb inh,Mtb FBA inh conf,GDH-TPI counter-2
CC1CCCCN1Cc1ccc(N)cc1 (stereo not given),-7.1,-0.6,nt,4.8,1.0,nt,nt
O=S(=O)(NN=Cc1cccnc1)c1ccccc1,nt,nt,nt,-6.7,nt,nt,nt
C1CCCN(c2nc3nonc3nc2N2CCCCCC2)CC1,6.2,-2.0,nt,-6.9,4.0,nt,nt
CN(C)S(=O)(=O)n1cc(/C=C(\NC(=O)c2ccccc2F)C(=O)NCCN2CCOCC2)c2ccccc21,11.5,-0.3,1.4,nt,4.2,nt,nt
COc1cccc(NC(=O)N[C@H]2CC[C@H](CC(=O)Nc3ccc(-c4ccccc4)cc3)O[C@H]2CO)c1,nt,nt,1.0,nt,nt,nt,nt
CNC(=O)/C(C#N)=C/c1c(N2CCCCCC2)nc2ccccn2c1=O,-0.4,-2.8,-1.9,3.8,64.5*,-1.2,1.0
CC(CC(=O)Nc1cccnc1)=NNC(=O)COc1ccc(Cl)cc1Br,nt,nt,nt,6.6,nt,nt,nt
CCNC(=O)C[C@@H]1CC[C@H]2[C@@H](COc3ccc(NC(=O)Nc4ccccc4OC)cc3C(=O)N2C)O1,nt,nt,-2.0,nt,nt,nt,nt
O=C1C=CC(=NN=C(c2ccccc2)c2ccccc2)C=C1,nt,-1.1,nt,nt,32.2*,80.5*,66.6*
CCOc1cc(C(=O)NCCN2C(=O)SC(=Cc3cccnc3)C2=O)cc(OCC)c1OCC,nt,nt,nt,-0.4,nt,nt,nt
Oc1ccc(-c2nc3ccccc3s2)c(O)c1,25.2,-2.0,nt,11.7,37.0*,106.1*,84.3*
COc1cc2c3c([nH]c2cc1F)C(=O)NCC3,-3.5,-4.7,-1.2,0.6,102.0*,70.7*,45.7*
C[C@H]1CN([C@@H](C)CO)C(=O)c2cccc(NS(=O)(=O)c3cccs3)c2O[C@H]1CN(C)Cc1ccc(C(=O)O)cc1,nt,nt,-1.7,nt,nt,nt,nt
Cc1nn(-c2ccccc2)c(Cl)c1C=NNC(=O)c1ccc(NS(=O)(=O)c2cccs2)cc1,nt,nt,nt,-2.5,nt,nt,nt
CC(=NNC(=O)c1ccncc1)c1cc2ccc(O)cc2oc1=O,nt,nt,nt,11.0,nt,nt,nt
Cc1ccc(/C=C\c2nccc3c2[nH]c2ccccc23)cc1,1.2,-10.7,-2.1,-5.1,86.3*,174.2*,134.8*
COc1ccc(CNc2oc(C)nc2C#N)cc1,1.0,-3.5,3.8,5.0,-5.5,nt,nt
CCCN(CCC)Cc1c(C(=O)NN=Cc2ccc(C)o2)nnn1-c1nonc1N,nt,nt,nt,15.1,nt,nt,nt
COc1ccc2oc3ccccc3c(=O)c2c1,9.7,-1.2,-0.9,-3.1,101.3*,+,+
O=C(Nc1ccc(Cl)cc1)Nc1ccccc1C(=O)O,1.9,-2.1,2.2,10.2,54.4*,-1.2,-2.8
C#CCSc1nc(C)cc(C(=O)OCC)c1C#N,0.0,-1.4,nt,2.0,2.8,nt,nt
CCN1CCCC1CNC(=O)c1c(OC)ccc(Br)c1OC (stereo not given),nt,nt,nt,5.6,nt,nt,nt
CCCNC(=O)N1C[C@H]2[C@@H](c3ccccc31)[C@H](CO)N2C(=O)Nc1ccccc1,nt,nt,-2.4,nt,nt,nt,nt
Cc1[nH]nc2c1C(c1cccc(O)c1)C1=C(CC(C)(C)CC1=O)N2 (stereo not given),9.4,-1.9,nt,-2.2,32.6*,17.3,13.8*
O=S(=O)(N=C(Nc1ccc(F)cc1)C(F)(F)F)c1ccccc1,nt,nt,nt,4.5,nt,nt,nt
SMILES,GDH-TPI counter-1,FadD28 FP inh,Mtb BioA inh,Mtb hypoxia rep,FBA Mtb inh,Mtb FBA inh conf,GDH-TPI counter-2
N#Cc1nc(-c2ccc(F)cc2)oc1NCc1ccco1,6.4,0.2,nt,5.1,70.7*,106.6*,73.3*
CN(C)CCNC(=O)c1cccc2[nH]c(-c3ccncc3)nc12,12.1,-1.6,nt,nt,35.5*,21.9,20.4*
COc1ccc2cc3cc(C(=O)Nc4ccccc4N4CCN(C)CC4)oc3nc2c1,21.9,-7.8,-2.0,nt,0.6,nt,nt
C[C@@H]1CCCCO[C@H](CN(C)Cc2ccc(C(=O)O)cc2)[C@H](C)CN([C@@H](C)CO)C(=O)c2cc(NC(=O)Nc3ccccc3)ccc2O1,nt,nt,-0.1,nt,nt,nt,nt
C[C@@H]1CN([C@@H](C)CO)C(=O)Cc2cc(NS(=O)(=O)c3ccc(Cl)cc3)ccc2O[C@@H]1CN(C)C(=O)Nc1ccc(F)cc1,nt,nt,-0.3,nt,nt,nt,nt
CCC(=O)Nc1ccc2c(c1)C(=O)N(C)[C@H]1CC[C@@H](CC(=O)N[C@H](C)c3ccccc3)O[C@@H]1CO2,nt,nt,-4.0,nt,nt,nt,nt
COc1ccc(CNC(=O)C2(C)Cc3c(-c4ccc5c(c4)OCO5)ccnc3O2)cc1OC (stereo not given),3.5,-3.7,1.9,nt,33.1*,113.8*,83.6*
O=C(COc1ccc2c3c(c(=O)oc2c1)CCC3)NCC1CCC(C(=O)O)CC1 (stereo not given),14.7,-0.5,6.9,15.5,16.2,nt,nt
CCCNC(=O)C[C@@H]1C[C@@H]2c3cc(NS(C)(=O)=O)ccc3O[C@@H]2[C@H](CO)O1,nt,nt,-1.5,nt,nt,nt,nt
CCc1ccc(OCC(=O)Nc2ccc(-c3nc4ccccc4o3)c(O)c2)cc1,1.7,-2.7,nt,nt,4.9,nt,nt
CC1CCCN(S(=O)(=O)c2cccc(-c3cn4cccnc4n3)c2)C1 (stereo not given),8.7,-1.6,-1.3,5.6,75.5*,122.2*,139.1*
CCOc1ccccc1C1C2=C(COC2=O)Nc2cc3c(cc21)OCO3 (stereo not given),1.6,0.6,nt,8.2,10.8,nt,nt
Cc1cccc(-n2c(SCC(=O)Nc3nnc(C)s3)nnc2-c2ccoc2C)c1,5.8,-1.0,6.0,nt,46.1*,38.1*,31.3*
Nc1c(Cl)cc(Cl)cc1C(=O)OCC(=O)N1CCCC1,0.0,-0.7,-5.2,23.7,94.6*,137.2*,106.6*
CN(C)CCCN(Cc1cc2cc3c(cc2[nH]c1=O)OCO3)C(=S)NCc1ccco1,8.2,-5.2,0.5,-5.2,27.3*,+,+
CC(=O)Oc1ccc(C2C3=C(CC(C)(C)CC3=O)Nc3cc4c(cc32)OCCO4)cc1 (stereo not given),43.0*,-3.0,nt,4.0,46.6*,71.9*,63.0*
COCC(=O)N(C)C[C@@H]1Oc2cc(-c3ccc(C#N)cc3)ccc2S(=O)(=O)N([C@H](C)CO)C[C@H]1C,nt,nt,-1.9,nt,nt,nt,nt
Cc1ccccc1CN1C(CC2CCCCC2)COCCS1(=O)=O (stereo not given),nt,nt,nt,1.9,nt,nt,nt
CCNc1ccccc1C(=O)O,2.9,-0.5,-1.2,nt,77.7*,-5.3,-6.6

# Source: PubChem BioAssay
